Data taken from PubChem BioAssay (NCI).
Compounds without any hit were thinned out: in the full panel of roughly 83,000, 20% have a hit.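 Plates (96-well) were seeded with cells, treated with compound at one concentration, and incubated for 48 hours before percent growth was determined.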 Unmarked numbers belong to inactive results. The source made the active and inactive calls. How the source made its calls: active means growth percent below 10; inactive means the rest.

How the values were obtained:
Assay in all cases: NCI-60 one-dose screen, 48 h (100 = growth as untreated, 0 = no growth, -100 = all killed)
T-47D breast = conditions: 10 µM
BT-549 breast = conditions: 10 µM unless noted
MDA-MB-435 melanoma = conditions: 10 µM unless noted
SW-620 colon = conditions: 10 µM unless noted
MCF7 breast = conditions: 10 µM unless noted
HCT-116 colon = conditions: 10 µM unless noted
HCC-2998 colon = conditions: 10 µM unless noted
KM12 colon = conditions: 10 µM unless noted

c1ccc2c(c1)oc1cc3c(cc12)nnc1cccn13
growth (T-47D breast): 85.4%
growth (BT-549 breast): 97.9%
growth (MDA-MB-435 melanoma): 105%
growth (SW-620 colon): 108%
growth (MCF7 breast): 82.3%
growth (HCT-116 colon): 100%
growth (HCC-2998 colon): 110%
growth (KM12 colon): 99.8%

Cc1nn(-c2ccccc2)c2nc3nc4c(c(N)c3c(-c3ccc(Cl)cc3)c12)CCC4
growth (T-47D breast): 102%
growth (BT-549 breast): 114%
growth (MDA-MB-435 melanoma): 95.1%
growth (SW-620 colon): 50.8%
growth (MCF7 breast): 87.5%
growth (HCT-116 colon): 58.2%
growth (HCC-2998 colon): 109%
growth (KM12 colon): 96.6%

COc1ccc(-c2nc3sc(C)nn3c2-c2nc3cc(C)c(C)cc3[nH]2)cc1
growth (T-47D breast): 95.4%
growth (BT-549 breast): 96.5%
growth (MDA-MB-435 melanoma): 95.6%
growth (SW-620 colon): 98.5%
growth (MCF7 breast): 88.6%
growth (HCT-116 colon): 97.5%
growth (HCC-2998 colon): 106%
growth (KM12 colon): 103%

COc1ccc(C2SC(C)C(=O)N2CCc2cccs2)cc1OC (configuration not stated)
growth (T-47D breast): 52.9%
growth (BT-549 breast): 76%
growth (MDA-MB-435 melanoma): 98.3%
growth (SW-620 colon): 102%
growth (MCF7 breast): 86.3%
growth (HCT-116 colon): 78.4%
growth (HCC-2998 colon): 84%
growth (KM12 colon): 96.3%

O=C1c2[nH]cc(CN[C@@H]3CCCN3)c2C(=O)c2c1c(O)c1ccccc1c2O
growth (T-47D breast): -72.4% (active)
growth (BT-549 breast): 41.1%
growth (MDA-MB-435 melanoma): -98.3% (active)
growth (SW-620 colon): -98.1% (active)
growth (MCF7 breast): -96.5% (active)
growth (HCT-116 colon): -82.8% (active)
growth (HCC-2998 colon): -85.8% (active)
growth (KM12 colon): -89.8% (active)

CCCCC(=O)N/N=C/c1cc(I)cc(I)c1O
growth (T-47D breast): 52.1%
growth (BT-549 breast): 55.2%
growth (MDA-MB-435 melanoma): 56.7%
growth (SW-620 colon): 54.6%
growth (MCF7 breast): 41.5%
growth (HCT-116 colon): 15.1%
growth (HCC-2998 colon): 66.5%
growth (KM12 colon): 53.2%

CC1(C)N=C(N)N=C(N)N1c1cccc(/C=C/C=C/c2cccc([N+](=O)[O-])c2)c1
growth (T-47D breast): 78.1%
growth (BT-549 breast): 46.1%
growth (MDA-MB-435 melanoma): 23.3%
growth (SW-620 colon): 44.6%
growth (MCF7 breast): 57.9%
growth (HCT-116 colon): 24.7%
growth (HCC-2998 colon): 45.1%
growth (KM12 colon): 35.5%

Cc1oc2c(c1C(=O)N1CC[C@@H](N)C1)C(=O)c1c(c(O)c3ccccc3c1O)C2=O
growth (T-47D breast): 61.8%
growth (BT-549 breast): 79%
growth (MDA-MB-435 melanoma): 40.3%
growth (SW-620 colon): 3.53% (active)
growth (MCF7 breast): -1.04% (active)
growth (HCT-116 colon): 5.14% (active)
growth (HCC-2998 colon): 12.3%
growth (KM12 colon): 15.7%

Cc1cc(O)cc2c1[C@H]1CC[C@]3(C)[C@@H](O)CC[C@H]3[C@@H]1C=C2
growth (T-47D breast): 96.5%
growth (BT-549 breast): 100%
growth (MDA-MB-435 melanoma): 7.81% (active)
growth (SW-620 colon): 72%
growth (MCF7 breast): 109%
growth (HCT-116 colon): 86.6%
growth (HCC-2998 colon): 48.4%
growth (KM12 colon): 102%

COc1cc(/C=C2\C(=O)Nc3ccccc32)cc(OC)c1O
growth (T-47D breast): 49.6%
growth (BT-549 breast): 74.8%
growth (MDA-MB-435 melanoma): -25.3% (active)
growth (SW-620 colon): 31.5%
growth (MCF7 breast): 30.8%
growth (HCT-116 colon): 46.4%
growth (HCC-2998 colon): 78.8%
growth (KM12 colon): 32.2%

O=C(O)c1ccccc1Oc1cc(-c2ccco2)nc(OCCBr)n1
growth (T-47D breast): 101%
growth (BT-549 breast): 92.1%
growth (MDA-MB-435 melanoma): 101%
growth (SW-620 colon): 105%
growth (MCF7 breast): 101%
growth (HCT-116 colon): 96.5%
growth (HCC-2998 colon): 107%
growth (KM12 colon): 95.6%

COc1cc(-c2nc3ccccc3o2)cc(CN2CCN(c3ccccc3)CC2)c1O
growth (T-47D breast): 91.5%
growth (BT-549 breast): 55.3%
growth (MDA-MB-435 melanoma): -78% (active)
growth (SW-620 colon): 94.3%
growth (MCF7 breast): 60.6%
growth (HCT-116 colon): 56.4%
growth (HCC-2998 colon): 85.5%
growth (KM12 colon): 49.8%

CNc1ccc(Br)cc1-c1n[nH]c(=O)[nH]c1=O
growth (T-47D breast): 109%
growth (BT-549 breast): 99.9%
growth (MDA-MB-435 melanoma): 98.8%
growth (SW-620 colon): 92.9%
growth (MCF7 breast): 90.2%
growth (HCT-116 colon): 98.2%
growth (HCC-2998 colon): 107%
growth (KM12 colon): 111%

CC(C)N1CCN(c2ccc(OC[C@H]3CO[C@](Cn4cncn4)(c4ccc(Cl)cc4Cl)O3)cc2)CC1
growth (T-47D breast): 105%
growth (BT-549 breast): 84.4%
growth (MDA-MB-435 melanoma): 69.7%
growth (SW-620 colon): 98.4%
growth (MCF7 breast): 95%
growth (HCT-116 colon): 77.7%
growth (HCC-2998 colon): 104%
growth (KM12 colon): 95.4%

CSc1ccc(OC(C)=O)cc1C
growth (T-47D breast): 90.6%
growth (BT-549 breast): 98%
growth (MDA-MB-435 melanoma): 91.3%
growth (SW-620 colon): 105%
growth (MCF7 breast): 100%
growth (HCT-116 colon): 101%
growth (HCC-2998 colon): 102%
growth (KM12 colon): 101%

Oc1ccccc1/C=N/Nc1nc2ccccc2s1
growth (T-47D breast): 37.8%
growth (BT-549 breast): 51.4%
growth (MDA-MB-435 melanoma): 56.9%
growth (SW-620 colon): 50.1%
growth (MCF7 breast): 20.2%
growth (HCT-116 colon): 41.2%
growth (KM12 colon): 22.1%

O=C1c2ccccc2-c2nnc(-c3ccc(Br)cc3)cc21
growth (T-47D breast): 52.7%
growth (BT-549 breast): 71.5%
growth (MDA-MB-435 melanoma): -69.1% (active)
growth (SW-620 colon): 73.3%
growth (MCF7 breast): 14.8%
growth (HCT-116 colon): 1.98% (active)
growth (KM12 colon): 64%

Cc1nc(NC(=O)COc2cccc(/C=C3\COc4ccccc4C3=O)c2)sc1C
growth (T-47D breast): 53.2%
growth (BT-549 breast): -68.5% (active)
growth (MDA-MB-435 melanoma): -44.5% (active)
growth (SW-620 colon): -100% (active)
growth (MCF7 breast): -58.7% (active)
growth (HCT-116 colon): -88.4% (active)
growth (KM12 colon): -92.4% (active)

Cc1c(C)n(CC(O)CNC2CCCCC2C)c2ccccc12 (configuration not stated)
growth (T-47D breast): -10.5% (active)
growth (BT-549 breast): -94.3% (active)
growth (MDA-MB-435 melanoma): -67.9% (active)
growth (SW-620 colon): -77% (active)
growth (MCF7 breast): -23.4% (active)
growth (HCT-116 colon): -81.9% (active)
growth (KM12 colon): -77.9% (active)

COc1ccc(-c2[nH]ncc2Nc2cc(OC)c(OC)c(OC)c2)cc1
growth (T-47D breast): 18%
growth (BT-549 breast): 27.3%
growth (MDA-MB-435 melanoma): -11.7% (active)
growth (SW-620 colon): 32.4%
growth (MCF7 breast): 23.1%
growth (HCT-116 colon): 35.5%
growth (KM12 colon): 32.5%

Cc1nc2nc(C(F)(F)F)[nH]c2nc1C
growth (T-47D breast): 104%
growth (BT-549 breast): 100%
growth (MDA-MB-435 melanoma): 112%
growth (SW-620 colon): 114%
growth (MCF7 breast): 95.2%
growth (HCT-116 colon): 101%
growth (KM12 colon): 105%

O=C1C(N2CCOCC2)=Cc2cccc3cccc1c23
growth (T-47D breast): 86.6%
growth (BT-549 breast): 109%
growth (MDA-MB-435 melanoma): 102%
growth (SW-620 colon): 98.3%
growth (MCF7 breast): 66.2%
growth (HCT-116 colon): 94.7%
growth (KM12 colon): 95.8%

CCCCCn1c(=N)n(CC(O)COc2cccc(C)c2)c2ccccc21 (configuration not stated)
growth (T-47D breast): -0.186% (active)
growth (BT-549 breast): -16.9% (active)
growth (MDA-MB-435 melanoma): 6.94% (active)
growth (SW-620 colon): 10.8%
growth (MCF7 breast): 7.34% (active)
growth (HCT-116 colon): 11%
growth (KM12 colon): 6.37% (active)

COc1ccc(C(=O)COc2cccc(/C=C3\CSc4ccc(C)cc4C3=O)c2)cc1
growth (T-47D breast): 79.7%
growth (BT-549 breast): 108%
growth (MDA-MB-435 melanoma): 69.5%
growth (SW-620 colon): -21.5% (active)
growth (MCF7 breast): 30.9%
growth (HCT-116 colon): 53.1%
growth (KM12 colon): 79.6%

O=C1OCC2=C1C(c1ccc3c(c1)OCO3)CC(=O)N2c1cccc(Cl)c1 (configuration not stated)
growth (T-47D breast): 103%
growth (BT-549 breast): 126%
growth (MDA-MB-435 melanoma): 100%
growth (SW-620 colon): 105%
growth (MCF7 breast): 86.7%
growth (HCT-116 colon): 114%
growth (KM12 colon): 101%

COC(=O)C1C2CC3c4[nH]c5cc(OC)ccc5c4CCN3CC2CC(OC2CCCCO2)C1OC (configuration not stated)
growth (T-47D breast): 108%
growth (BT-549 breast): 97.2%
growth (MDA-MB-435 melanoma): 101%
growth (SW-620 colon): 100%
growth (MCF7 breast): 95.8%
growth (HCT-116 colon): 103%
growth (KM12 colon): 105%

COC(=O)CCC(=O)c1ccccc1
growth (T-47D breast): 102%
growth (BT-549 breast): 107%
growth (MDA-MB-435 melanoma): 96.9%
growth (SW-620 colon): 106%
growth (MCF7 breast): 96.1%
growth (HCT-116 colon): 108%
growth (KM12 colon): 110%

CCN1CCN(C(=S)SCC(=O)Nc2nc3ccc(OC)cc3s2)CC1
growth (T-47D breast): 86.6%
growth (BT-549 breast): 89.5%
growth (MDA-MB-435 melanoma): 107%
growth (SW-620 colon): 110%
growth (MCF7 breast): 96.3%
growth (HCT-116 colon): 95.8%
growth (KM12 colon): 90.6%

O=S(=O)(Nc1ncccn1)c1ccc(Nc2ccc3nnc(-c4ccncc4)n3n2)cc1
growth (T-47D breast): 101%
growth (BT-549 breast): 106%
growth (MDA-MB-435 melanoma): 108%
growth (SW-620 colon): 93%
growth (MCF7 breast): 104%
growth (HCT-116 colon): 108%
growth (HCC-2998 colon): 111%
growth (KM12 colon): 101%

CCOC(=O)c1c(-c2cc(OC)c(OC)c(OC)c2)csc1N
growth (T-47D breast): 94%
growth (BT-549 breast): 117%
growth (MDA-MB-435 melanoma): -1.03% (active)
growth (SW-620 colon): 76.6%
growth (MCF7 breast): 78.1%
growth (HCT-116 colon): 90.4%
growth (KM12 colon): 64.2%

COC(=O)c1c2c(c(C)[n+]([O-])c1C)C(=O)C(NCc1ccc(O)cc1)=CC2=O
growth (T-47D breast): -7.43% (active)
growth (BT-549 breast): 34.5%
growth (MDA-MB-435 melanoma): -96.5% (active)
growth (SW-620 colon): -3.33% (active)
growth (MCF7 breast): -63.4% (active)
growth (HCT-116 colon): -6.79% (active)
growth (HCC-2998 colon): -20.1% (active)
growth (KM12 colon): 2.07% (active)

COc1ccc(CSc2nc3cc(OC)c(OC)cc3c(=O)n2-c2ccc(Cl)cc2)cc1
growth (T-47D breast): 95.4%
growth (BT-549 breast): 100%
growth (MDA-MB-435 melanoma): 98%
growth (SW-620 colon): 99.2%
growth (MCF7 breast): 101%
growth (HCT-116 colon): 98.4%
growth (HCC-2998 colon): 108%
growth (KM12 colon): 102%
